Screening results as filed in PubChem.
Only a selection was taken, and hits are over-represented in it overall.
ST2 inh – inhibitors of human ST2 (IL1RL1) binding to IL-33, primary screen, biochemical, AlphaLISA; Interleukin-1 receptor-like 1 (Homo sapiens), Q01638; AlphaLISA ST2-Fc/biotin-IL-33 interaction, 1 h; inhibition, % for hits at 17 µM; 2.3% of 78,000 active; AID 1259354, 2018; in the data active means inhibition above about 30%
A number is an active result; i = inactive.

SMILES	ST2 inh
COCC1(O)C2CN3CCN(C2)CC1(c1ccccc1)C3 (stereo unspecified)	i
O=[N+]([O-])c1ccc(O)cc1CN1CCN(Cc2ccccc2)CC1	i
Cc1cccc(N2CCN(Cc3ccc([N+](=O)[O-])cc3)CC2)c1C	47%
COc1ccc(Br)cc1CN1CCN(c2ccccc2C)CC1	i
Cc1c(CCN)c2ccccc2n1-c1ccccc1	37%
Fc1ccc(N2CCN(Cc3cccc(Br)c3)CC2)cc1	i
COc1cc(CN2CCN(c3cccc(C)c3C)CC2)ccc1O	i
COc1cccc(CC(C)NCc2nn(C)c3ccc(C)cc23)c1 (stereo unspecified)	i
N#Cc1cccc(NC(=O)N2C[C@@H]3C[C@H](C2)c2ccc(-c4ccc(Cl)cc4)c(=O)n2C3)c1	i
O=C(CN1C(=O)CN=C(c2ccccc2)c2ccccc21)Nc1ccccc1C(F)(F)F	i
Fc1ccc(CN2CCN(c3cccc(Cl)c3)CC2)c(F)c1	i
COc1ccccc1N1CCN(Cc2ccc(F)cc2)CC1	i
CC(C)[C@@H](C)/C=C/[C@@H](C)[C@H]1CC[C@@H]2[C@]1(C)CCC1[C@]23C=C[C@]2(C[C@@H](O)CC[C@]12C)OO3 (stereo partly specified)	i
N#Cc1cccc(-c2ccc3n(c2=O)C[C@H]2C[C@@H]3CN(C(=O)c3cccs3)C2)c1	i
CCN(CC)S(=O)(=O)c1ccc2oc(C(=O)N3CCC4(CC3)OCCO4)c(C)c2c1	i
Cc1ncc2c(c1CNC(=O)c1cn[nH]n1)CCNC2	i
CC(Nc1ccc([N+](=O)[O-])c2cccnc12)c1ccc(Br)cc1 (stereo unspecified)	40%
COc1ccccc1CN1CCN(c2ccccc2)CC1	i
CCN1CCN(Cc2ccc(Cl)cc2)CC1	i
C=C[C@H](O)C#CC#C[C@@H](O)/C=C\CCCCCCC	i
C#Cc1ccc(CN(C)C(C)Cc2cc(C)ccn2)cc1 (stereo unspecified)	i
COc1ccc(CN2CCN(c3cccc(C)c3C)CC2)cc1	i
CN1[C@@H]2CC[C@H]1CC(OC(c1ccccc1)c1ccccc1N)C2 (stereo partly specified)	i
Clc1cccc(N2CCN(Cc3ccccc3Cl)CC2)c1	i
Cc1cccc(CN2CCN(c3ccc([N+](=O)[O-])cc3)CC2)c1	42%
SMILES	ST2 inh
CC1CN(c2ccccc2[N+](=O)[O-])CC(C)N1 (stereo unspecified)	i
COCCN1CCCC2(CCN(C(=O)Cc3cccnc3)C2)C1 (stereo unspecified)	i
O=[N+]([O-])c1ccc(NCc2ccccc2)c2ncccc12	51%
COc1cccc(CN(C)C(C)Cc2ccccn2)c1O (stereo unspecified)	i
C=CCNc1ccccc1C(=O)N1C[C@@H]2C[C@H](C1)c1cccc(=O)n1C2	i
O[C@]12CCCC[C@@H]1[C@@H](c1ccccc1F)NCC2	i
Cn1nc(C2CCCCC2)cc1[C@H]1CN2CC[C@H]1C[C@@H]2CNS(=O)(=O)c1cccs1	i
C=CCN(C)C[C@H]1CN2CC[C@H]1C[C@@H]2CNC(=O)c1ccco1	i
COc1ccc(N2CCN(Cc3cccc(Cl)c3Cl)CC2)cc1	32%
O=[N+]([O-])c1ccc(N2CCCCC2)c2ncccc12	62%
COc1ccc(CN2CCN(c3ccc(OC)cc3)CC2)cc1	32%
CCN1CCN(Cc2ccc(N(C)C)cc2)CC1	32%
CCN(CCNc1ccc([N+](=O)[O-])c2cccnc12)S(=O)(=O)c1ccccc1	i
C=C[C@H]1CN2CC[C@H]1C[C@@H]2CNC(=S)NCC	i
O=C1CCc2cc(S(=O)(=O)N3CC4CC(C3)c3cccc(=O)n3C4)ccc2N1 (stereo unspecified)	i
Clc1ccc(CN2CCN(c3ccccc3)CC2)cc1Cl	i
Cc1cccc(-n2c(-c3cccnc3)nc3ccccc3c2=O)c1	46%
CCOc1ccccc1N1CCN(Cc2ccccc2C)CC1	i
O=C(CC1=CCCCC1)N1[C@H]2CCNC[C@@H]1CC2	i
O=C(c1cn(-c2ccccc2)nn1)N1C[C@@H]2C[C@H](C1)c1cccc(=O)n1C2	i
O=C1C2CCCN2C(c2cccnc2)N1c1ccccn1 (stereo unspecified)	i
COc1cccc(CN2CCN(c3ccc(F)cc3)CC2)c1	i
CCN1CCN(Cc2cc(OC)c(OC)c(OC)c2)CC1	i
O=C(c1cccs1)N1C[C@@H]2C[C@H](C1)c1c(/C=C/c3ccc(Cl)cc3)ccc(=O)n1C2	i
COC(=O)[C@H](Cc1ccccc1)NC(=O)c1cn(Cc2c(F)cccc2F)nn1	i
Cc1ccccc1N1CCN(Cc2ccc(Br)cc2)CC1	i
C=CCN(C)C[C@H]1CN2CC[C@H]1C[C@@H]2CNS(=O)(=O)c1cccs1	i
CCOC(=O)c1c(C)n(C(C)C)c2ccc(OC)cc12	i
O=c1[nH]c2ccccc2c(=O)n1-c1ccc(Cl)cc1	i
COc1ccc(OC)c(CN2CCN(c3ccc(Cl)cc3)CC2)c1	34%
